KB-V1 cytotox = kills drug-selected multidrug resistant KB-V1 cells. KB-V1 MDR cells viability, CellTiter-Glo, 72 h. Potency, µM (top dose mostly 46.1 µM), most hits filed as cytotoxic. hit rate 3.4% among 400,000; further: nearly all actives have a fitted effect of over 60% in size
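Compound-treated KB-V1 multidrug-resistant cells, 72 h, 37 degrees C; viability by CellTiter-Glo. Fitted qHTS curves give the values.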
MCF10A rerep = inducers of DNA re-replication in MCF 10A breast cells; MCF 10A DNA re-replication, Hoechst nuclear intensity, 48 h; Potency, µM (series often up to 46.1 µM), actives largely listed as activators; hit rate 2.9% among 350,000; AID 624296; further: nearly all actives have a fitted effect of over 50% in size
ALOX12 inh = blocks human arachidonate 12S-lipoxygenase; P18054; purified 12hLO, xylenol orange hydroperoxide absorbance; Potency, µM (top dose mostly 108 µM), hits mostly inhibitors; hit rate 1.1% among 580,000
Target sequence (P18054 whole entry, looked up): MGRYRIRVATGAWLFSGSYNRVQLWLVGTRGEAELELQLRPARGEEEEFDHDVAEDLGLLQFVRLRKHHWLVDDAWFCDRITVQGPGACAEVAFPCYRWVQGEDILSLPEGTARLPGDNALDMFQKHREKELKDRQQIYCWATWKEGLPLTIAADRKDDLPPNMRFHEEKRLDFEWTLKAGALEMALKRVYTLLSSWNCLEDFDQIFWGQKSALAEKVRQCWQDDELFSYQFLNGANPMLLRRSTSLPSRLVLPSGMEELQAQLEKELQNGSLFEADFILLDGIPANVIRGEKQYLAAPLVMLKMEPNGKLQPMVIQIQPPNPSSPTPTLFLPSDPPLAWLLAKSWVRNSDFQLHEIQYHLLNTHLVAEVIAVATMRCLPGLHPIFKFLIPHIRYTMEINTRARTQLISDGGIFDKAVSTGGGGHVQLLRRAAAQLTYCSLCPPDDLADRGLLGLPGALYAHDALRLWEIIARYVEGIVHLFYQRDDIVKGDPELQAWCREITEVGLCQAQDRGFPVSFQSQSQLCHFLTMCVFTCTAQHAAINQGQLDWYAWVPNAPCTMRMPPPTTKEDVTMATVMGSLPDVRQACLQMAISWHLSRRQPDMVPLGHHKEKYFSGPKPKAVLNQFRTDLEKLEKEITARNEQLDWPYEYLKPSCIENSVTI
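Purified human 12hLO at 150 nM in 25 mM Hepes, 0.01% Triton X-100, pH 7.0, preincubated 15 min at room temperature with compound. Reaction started with 40 uM arachidonic acid, 30 min at room temperature. Hydroperoxide measured by Fe-xylenol orange, 573/405 nm absorbance ratio.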
KB-3-1 cytotox = KB-3-1 parental cell cytotoxicity; Potency, µM (doses to about 46.1 µM), usual class: cytotoxic; hit rate 1.4% among 400,000; KB-3-1 viability, CellTiter-Glo ATP luminescence, 72 h; further: nearly all actives have a fitted effect of over 60% in size
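Parental KB-3-1 adenocarcinoma cells in phenol-red-free DMEM with 10% FBS were pin-treated with compounds at several concentrations, incubated 72 h at 37 °C, and viability read by CellTiter-Glo luminescence; concentration-effect curves were fitted after normalization.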
SW480 rerep = induces DNA re-replication in SW480 colon adenocarcinoma cells; SW480 DNA re-replication, Hoechst DNA content imaging, 48 h; Potency, µM (titrated, usually from 46.1 µM), actives largely listed as activators; hit rate 1.8% among 340,000; AID 624297; further: nearly all actives have a fitted effect of over 55% in size
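Readout is total intensity of Hoechst-stained nuclei, excited at 405 nm and collected at 500-530 nm. Compound treatment lasted 48 hr at 37 C in 5% CO2 before staining.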
PINK1 expr mod = changes PINK1 expression | hit rate 0.2% among 410,000 | PINK1 immunofluorescence, high-content cytometry, 24 h | Potency, µM (top dose mostly 76.6 µM), usual class: activators; active means well fitted activation curve with a large enough effect; inconclusive means small, poorly fitted or top-dose-only effect; cell line not stated here; further: nearly all actives have a fitted effect of over 65% in size
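Compound titrations (5 concentrations, 24 h) on a stable cell line; DMSO and CCCP controls. Endpoint: fixed-cell PINK1 immunofluorescence with mitochondrial, cell and nuclear markers, scanned by microplate cytometer.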
Numbers stand for hits; ! = a repeat was not active; [ ] = dose if it differs, or a comment. A selection: hits, their analogues and other compounds. The true share with any hit is near 5.8%. Unless noted, the call rests on the fitted dose curve; in most records, active means well fitted curve in the direction sought with a large enough effect; inconclusive means small, poorly fitted or top-dose-only effect, or another doubt; inactive means no such curve, though single readings can be large; an effect the other way counts as inactive or inconclusive.

For CCCCCN(C(=O)CCC(=O)OCc1ccccc1F)c1c(N)n(CCCC)c(=O)[nH]c1=O the results were KB-V1 cytotox inactive, MCF10A rerep inactive, ALOX12 inh inactive, KB-3-1 cytotox inconclusive, SW480 rerep inactive and PINK1 expr mod inactive.
Cc1ccc(C)c(NC(=O)c2ccccc2O)c1 was read as KB-V1 cytotox inactive, MCF10A rerep inconclusive, ALOX12 inh inactive, KB-3-1 cytotox inconclusive, SW480 rerep inconclusive and PINK1 expr mod 16µM.
For COC(=O)c1ccc(-c2sc3nc(N4CCOCC4)c4c(c3c2N)CC(C)(C)OC4)o1 the results were KB-V1 cytotox inactive, MCF10A rerep inconclusive, ALOX12 inh inactive, KB-3-1 cytotox inactive, SW480 rerep 0.71µM and PINK1 expr mod inactive.
`CN1CCN(CCCNC(=O)c2ccc3c(=O)n(CCc4ccccc4)c(=O)[nH]c3c2)CC1` gave KB-V1 cytotox inactive, MCF10A rerep inactive, ALOX12 inh inactive, KB-3-1 cytotox inactive, SW480 rerep 1.6µM and PINK1 expr mod inactive.
For CCCCN(C)C(=O)C(=O)c1c(C)[nH]c2ccccc12 the results were ALOX12 inh inactive.
Screening CC(C)NC(=O)c1ccc2c3n(nc2c1)-c1ccccc1CO3 returned KB-V1 cytotox 5.8µM, MCF10A rerep inactive, ALOX12 inh inactive, KB-3-1 cytotox inconclusive, SW480 rerep inactive and PINK1 expr mod inactive.
Screening Cc1[nH][nH]c(=O)c1C(c1ccc(-c2ccc(Cl)c(Cl)c2)o1)c1c(C)[nH][nH]c1=O returned KB-V1 cytotox inactive, MCF10A rerep 2.9µM, ALOX12 inh inconclusive, KB-3-1 cytotox inactive, SW480 rerep inactive and PINK1 expr mod inactive.
`O=Cc1ccc(N2CCCC2)c([N+](=O)[O-])c1` gave KB-V1 cytotox inactive, MCF10A rerep inactive, ALOX12 inh inactive, KB-3-1 cytotox inactive, SW480 rerep inactive and PINK1 expr mod inactive.
Screening Nc1ccc(N=Nc2ccccc2O)c(N)c1 returned KB-V1 cytotox inactive, MCF10A rerep inactive, ALOX12 inh inactive, KB-3-1 cytotox inactive, SW480 rerep inconclusive and PINK1 expr mod inactive.
Screening Cc1ccc(Cl)c(Nc2ccccc2C(=O)O)c1Cl returned KB-V1 cytotox inactive, MCF10A rerep 27µM!, ALOX12 inh inactive, KB-3-1 cytotox inactive, SW480 rerep inactive and PINK1 expr mod inactive.
For COc1ccc2cc(CN(C)C(=O)CNC(=O)c3ccc(Cl)cc3Cl)ccc2c1 the results were ALOX12 inh inactive.
`Cc1cc(NC(=O)Cn2c(=O)n(Cc3ccccc3)c(=O)c3ccccc32)no1` gave KB-V1 cytotox 7.3µM, MCF10A rerep inactive, ALOX12 inh inactive, KB-3-1 cytotox inactive, SW480 rerep inactive and PINK1 expr mod inactive.
Cc1c(C(=O)OCc2ccccc2)sc(=S)n1C was read as ALOX12 inh inactive.
COc1ccccc1-c1cc(NC=O)c2ncc(-c3ccc(F)cc3)n2c1 was read as KB-V1 cytotox 9.2µM, ALOX12 inh inconclusive, KB-3-1 cytotox 16µM and PINK1 expr mod inactive.
For COc1cccc(-c2n[nH]c3c2CN(C(=O)c2oc(C)cc2C)CC3)c1 the results were ALOX12 inh inactive.
Screening Cc1cccc(C2CC(c3ccccc3)=NN2c2ccc(S(N)(=O)=O)cc2)c1 (centres undefined) returned KB-V1 cytotox inactive, ALOX12 inh inconclusive, KB-3-1 cytotox inactive and PINK1 expr mod inactive.
Screening CCNC(=O)COC(=O)c1cc(-c2ccc(OC)cc2)nc2ccccc12 returned KB-V1 cytotox inactive, MCF10A rerep inactive, ALOX12 inh inactive, KB-3-1 cytotox inactive, SW480 rerep inactive and PINK1 expr mod inconclusive.
For CCOc1cc(S(=O)(=O)NC2CC2)c(OCC)cc1-n1cnnn1 the results were KB-V1 cytotox 14.6µM, MCF10A rerep inactive, ALOX12 inh inactive, KB-3-1 cytotox inactive, SW480 rerep inactive and PINK1 expr mod inactive.
`NC(=O)C1CCN(CCS(=O)(=O)c2ccc(Cl)cc2)CC1` gave KB-V1 cytotox inactive, MCF10A rerep inconclusive, ALOX12 inh inactive, KB-3-1 cytotox inactive, SW480 rerep 18.4µM and PINK1 expr mod inactive.
For C#CCOc1c(Cl)cc(/C=C2/C(=O)ON=C2C)cc1OC the results were KB-V1 cytotox inconclusive, MCF10A rerep inactive, ALOX12 inh 28µM, KB-3-1 cytotox inactive, SW480 rerep inactive and PINK1 expr mod inactive.
O=[N+]([O-])c1cc(S(=O)(=O)N2CCCCCC2)ccc1F was read as KB-V1 cytotox inactive, MCF10A rerep 4.6µM, ALOX12 inh inactive, KB-3-1 cytotox inconclusive and PINK1 expr mod inactive.
Screening CS(=O)(=O)N(CC(=O)NCCSC1CCCCC1)c1cccc(F)c1 returned KB-V1 cytotox 15µM, MCF10A rerep inconclusive, ALOX12 inh inactive, KB-3-1 cytotox inactive, SW480 rerep inactive and PINK1 expr mod inactive.
O=C(CN1c2ccccc2Sc2ccccc21)N/N=C/c1ccc(Cl)cc1Cl was read as KB-V1 cytotox inactive, MCF10A rerep inactive, ALOX12 inh inactive, KB-3-1 cytotox inactive, SW480 rerep inactive and PINK1 expr mod inactive.
`O=C(c1ccc(C(F)(F)F)cc1)N1CCN(C2CC2)CC1` gave ALOX12 inh inactive.
For O=c1c2c(CO)c(-c3ccc(F)cc3)nn2ccn1Cc1cc(F)ccc1F the results were ALOX12 inh inactive.
`O=P(NCc1ccccc1)(OCc1ccccc1)OCc1ccccc1` gave KB-V1 cytotox 9.2µM, MCF10A rerep inactive, ALOX12 inh inactive, KB-3-1 cytotox inactive, SW480 rerep inactive and PINK1 expr mod inactive.
CCCCCCNC(=O)O[C@H]1Cn2c(=O)ccc(=O)n2[C@@H]2CN(S(=O)(=O)c3ccc(C)cc3)C[C@]12O was read as KB-V1 cytotox inactive, ALOX12 inh inconclusive, KB-3-1 cytotox 16µM and PINK1 expr mod inactive.
COc1ccc(OC)c2[nH]c(=O)c(CCNS(=O)(=O)c3ccccc3)cc12 was read as KB-V1 cytotox 16µM, MCF10A rerep inactive, ALOX12 inh inactive, KB-3-1 cytotox inactive, SW480 rerep inactive and PINK1 expr mod inactive.
COc1ccc(CNC(=O)c2cccc(S(=O)(=O)N3CCN(C)CC3)c2)cc1 was read as KB-V1 cytotox inconclusive, MCF10A rerep inactive, ALOX12 inh inactive, KB-3-1 cytotox inactive, SW480 rerep inactive and PINK1 expr mod inactive.
Screening O=C1CC(N(CCc2ccccc2)C(=S)Nc2ccccc2)C(=O)N1c1ccccc1 (centres undefined) returned KB-V1 cytotox 16µM, MCF10A rerep inconclusive, ALOX12 inh inactive, KB-3-1 cytotox inactive, SW480 rerep inconclusive and PINK1 expr mod 25µM.
For CCn1cc(C2=NC(c3ccccc3)CO2)c2ccccc21 (centres undefined) the results were KB-V1 cytotox inconclusive, MCF10A rerep inconclusive, ALOX12 inh inactive, KB-3-1 cytotox 8.2µM, SW480 rerep inactive and PINK1 expr mod inactive.
`Clc1ccc(Nc2cc(-c3ccccc3)nc3ncnn23)cc1` gave KB-V1 cytotox inactive, MCF10A rerep inconclusive, ALOX12 inh inactive, KB-3-1 cytotox inactive, SW480 rerep inactive and PINK1 expr mod inactive.
Screening CCN(CC)C(=O)C1=C(C)N(Cc2ccccc2)C(=O)NC1c1ccc(F)cc1F (centres undefined) returned ALOX12 inh inactive.
`COC(=O)Cn1ccc(-c2ccc(Cl)cc2)c(C#N)c1=O` gave KB-V1 cytotox inactive, MCF10A rerep inactive, ALOX12 inh inactive, KB-3-1 cytotox inactive, SW480 rerep inactive and PINK1 expr mod inactive.

Assay outcomes as filed in PubChem BioAssay.
